{"source": "paper PMC5540273", "about": "(PLoS ONE, 2017);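 note: KINOMEscan kinase panel screen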", "data": [{"system": "PAK3", "conditions": "concentration: 1 μM, replicates: in singlicate; n = 1", "units": {"%Inh": "%"}, "values": [{"smiles": "O=C(Nc1cccc(-c2nn3ccccc3c2-c2ccnc(Nc3cccc(C(F)(F)F)c3)n2)c1)c1c(F)cccc1F", "note": "[GSK292658]", "%Inh": 21}, {"smiles": "Cl.NC(=O)c1cccc(Nc2nccc(Nc3ccc(Oc4c(Cl)cccc4Cl)c(Cl)c3)n2)c1", "note": "[GW659009]", "%Inh": 72}, {"smiles": "COc1ccc(CNC(=O)NC2CCN(c3ccnc(Nc4ccc(F)cc4)n3)CC2)cc1", "note": "[GSK1379788]", "%Inh": 6}, {"smiles": "COc1ccc(Nc2nccc(NCCNC(=O)c3cc4ccccc4s3)n2)cc1", "note": "[GSK1379896]", "%Inh": 2}, {"smiles": "O=c1[nH]cc(-c2ccc(N3CCOCC3)cc2)c2sc(-c3cn[nH]c3)cc12", "note": "[GSK2276055]", "%Inh": 0}]}, {"system": "PAK4", "conditions": "concentration: 1 μM, replicates: in singlicate; n = 1", "units": {"%Inh": "%"}, "values": [{"smiles": "Cl.c1ccc(-c2ccc3c(Nc4ccc5[nH]ccc5c4)ccnc3c2)nc1", "note": "[GW440138]", "%Inh": 0}, {"smiles": "O=C(Nc1ccccc1F)NC1CCN(c2ccnc(Nc3ccc(F)cc3)n2)CC1", "note": "[GSK1379800]", "%Inh": 0}, {"smiles": "Cc1cccc(NC(=O)Nc2ccc(Oc3ncnc4ccn(C)c34)cc2)c1", "%Inh": 0}, {"smiles": "COc1cccc(C2=C(Nc3ccc(Cl)c(C(=O)O)c3)C(=O)NC2=O)c1", "note": "[SB-390769]", "%Inh": 0}, {"smiles": "COc1cccc(-c2ccc3c(NC(=O)C4CC4)n[nH]c3n2)c1", "note": "[SB-710903]", "%Inh": 0}, {"smiles": "CN1CCN(CCCNc2nccc(-c3c(-c4ccc(F)cc4)nn4cc(C(F)(F)F)ccc34)n2)CC1", "note": "[GW621581]", "%Inh": 0}, {"smiles": "COCCOCCOc1cc2ncc3c4ccc(C#N)cc4[nH]c3c2cc1OC", "%Inh": 19}, {"smiles": "O=C(Nc1cccc(-c2nn3ncccc3c2-c2ccnc(Nc3ccccc3)n2)c1)c1c(F)cccc1F", "note": "[GSK198271]", "%Inh": 0}]}]}
